The record followed here is PubChem BioAssay (NCI).

The panel holds about 83,000 compounds, 20% with a hit somewhere; the sample as a whole holds those more often.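 Results are percent growth after 48 hours of single-concentration exposure. 100 means growth as in untreated cells, lower positive values show inhibition; negative values down to -100 show cell death.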 A number with no mark means an inactive call. Active and inactive are the calls of the source. How the source made its calls: active means growth percent below 10; inactive means the rest.

Among the test systems are SK-MEL-2 melanoma; EKVX NSCLC; SN12C renal; UO-31 renal; TK-10 renal; ACHN renal; CAKI-1 renal; A498 renal; CCRF-CEM leukemia; MOLT-4 leukemia; SR leukemia; RPMI-8226 leukemia; OVCAR-8 ovarian; OVCAR-5 ovarian; OVCAR-4 ovarian; SK-OV-3 ovarian; IGROV1 ovarian; OVCAR-3 ovarian; HS 578T breast; NCI/ADR-RES ovarian.
Experiment in all cases: NCI-60 one-dose screen, 48 h (100 = growth as untreated, 0 = no growth, -100 = all killed)
Holding throughout (conditions): 10 µM unless noted

Consider `CCN(CC)c1ccc(/C=C/C2=[N+](C)c3ccccc3C2(C)C)cc1`, for which the growth in the assay with SK-MEL-2 melanoma is -1.48% (active); in the assay on EKVX NSCLC, 0.0796% (active); in the assay with SN12C renal, 1.41% (active); in the assay with UO-31 renal, 22.1%; in the assay on TK-10 renal, 28.7%; in the assay on ACHN renal it was -1.03% (active). The growth with CAKI-1 renal was -8.77% (active); with A498 renal it was 50.7%; in the assay on CCRF-CEM leukemia it was 7.5% (active); with MOLT-4 leukemia, 15.1%; in the assay on SR leukemia, 28.1%; in the assay with RPMI-8226 leukemia, -20.9% (active). Also, the growth with OVCAR-8 ovarian is 24.7%; in the assay on OVCAR-5 ovarian, 34.7%; with OVCAR-4 ovarian, 40.6%; in the assay on SK-OV-3 ovarian, -0.178% (active); in the assay on IGROV1 ovarian it was 18.6%; in the assay with OVCAR-3 ovarian, 5.97% (active). Further, the growth with HS 578T breast was 27%; in the assay on NCI/ADR-RES ovarian, 84.8%.
For the compound `COc1cc(NCCCCN=C(N)N)c2ncccc2c1`, the growth in the assay with SK-MEL-2 melanoma was 27.3%; in the assay with EKVX NSCLC, 65.2%; in the assay with SN12C renal, -14.5% (active); in the assay with UO-31 renal, 90.3%; in the assay on TK-10 renal, 70.9%; with ACHN renal it was 93.6%. For the same compound, the growth is 98.2% in the assay with CAKI-1 renal; 74.5% with A498 renal; 90.7% in the assay on CCRF-CEM leukemia; 67.5% in the assay on MOLT-4 leukemia; 116% in the assay with SR leukemia; 87.7% in the assay with RPMI-8226 leukemia. In addition, the growth with OVCAR-8 ovarian is 60.8%; in the assay on OVCAR-5 ovarian, 86.7%; in the assay on OVCAR-4 ovarian, -99.4% (active); in the assay with SK-OV-3 ovarian it was 88.3%; in the assay with IGROV1 ovarian, 56.8%; in the assay on OVCAR-3 ovarian, 8.54% (active). Further, the growth in the assay on HS 578T breast is 94%; in the assay with NCI/ADR-RES ovarian, 104%.
In the case of `COc1ccc(C/C(C)=C(\c2ccc(Cl)cc2)c2ccc(OCCN3CCCCCC3)cc2)cc1`, the growth in the assay on SK-MEL-2 melanoma is 90.5%; in the assay with EKVX NSCLC, 91.7%; with SN12C renal, 78.3%; with UO-31 renal, 67.9%; with TK-10 renal, 90.3%; in the assay on ACHN renal, 86.4%. For the same compound, the growth in the assay on CAKI-1 renal was 84.1%; in the assay with A498 renal it was 92.1%; in the assay with CCRF-CEM leukemia, 61.6%; with MOLT-4 leukemia, 58.7%; in the assay on SR leukemia it was 9.97% (active); with RPMI-8226 leukemia, 54.3%. Also, the growth in the assay on OVCAR-8 ovarian is 89.4%; with OVCAR-5 ovarian it was 82.5%; with OVCAR-4 ovarian, 95.7%; in the assay on SK-OV-3 ovarian, 103%; in the assay on IGROV1 ovarian it was 78.1%; in the assay with OVCAR-3 ovarian it was 80.4%. Moreover, the growth in the assay on HS 578T breast is 98.4%; in the assay with NCI/ADR-RES ovarian, 85.7%.
As for `O=C(Nc1nc(-c2ccccc2)cc(-c2ccc(Cl)cc2)n1)c1ccncc1`, the growth is 98.8% with SK-MEL-2 melanoma; 82.3% in the assay with EKVX NSCLC; 104% in the assay with SN12C renal; 70.8% with UO-31 renal; 107% in the assay with TK-10 renal; 97.4% with ACHN renal. Also, the growth in the assay on CAKI-1 renal was 77.7%; in the assay with A498 renal it was 71.5%; with CCRF-CEM leukemia, 98.3%; in the assay with MOLT-4 leukemia, 93%; in the assay on SR leukemia it was 108%; in the assay on RPMI-8226 leukemia, 92.3%. Moreover, the growth with OVCAR-8 ovarian is 100%; with OVCAR-5 ovarian, 104%; in the assay with OVCAR-4 ovarian, 90.2%; in the assay with SK-OV-3 ovarian it was 94.6%; with IGROV1 ovarian it was 95.3%; in the assay with OVCAR-3 ovarian, 98.6%. The growth was 100% in the assay with HS 578T breast and 89.1% in the assay on NCI/ADR-RES ovarian.
Take `O=C1/C(=C\c2cn(C(=O)c3ccc(Cl)cc3)c3ccccc23)c2ccccc2N1c1c(Cl)cccc1Cl`: the growth with SK-MEL-2 melanoma is 103%; with EKVX NSCLC it was 97.8%; with SN12C renal, 89.5%; in the assay with UO-31 renal, 77%; with TK-10 renal, 119%; with ACHN renal, 97.6%. The growth in the assay with CAKI-1 renal was 86.4%; in the assay on A498 renal, 103%; in the assay with CCRF-CEM leukemia it was 111%; with MOLT-4 leukemia it was 89.6%; in the assay on SR leukemia it was 99.6%; with RPMI-8226 leukemia, 101%. In addition, the growth was 113% in the assay on OVCAR-8 ovarian; 94.3% in the assay on OVCAR-5 ovarian; 99.5% with OVCAR-4 ovarian; 116% with SK-OV-3 ovarian; 99.2% in the assay with IGROV1 ovarian; 116% with OVCAR-3 ovarian. The figures for the growth with HS 578T breast and with NCI/ADR-RES ovarian were 107% and 99.7%, respectively.
As for `OCCNCCNc1c2ccccc2nc2ccccc12`, the growth with SK-MEL-2 melanoma was 68.5%; with EKVX NSCLC, 109%; in the assay on SN12C renal, 52.2%; in the assay with UO-31 renal, 65.4%; in the assay with TK-10 renal, 82.7%; with ACHN renal it was 65.3%. The growth in the assay on CAKI-1 renal was 94.9%; with A498 renal, 83%; in the assay with CCRF-CEM leukemia, 65.4%; in the assay on MOLT-4 leukemia, 16.7%; with SR leukemia, 43.9%; in the assay with RPMI-8226 leukemia it was 90.8%. Besides, the growth is 46.3% in the assay with OVCAR-8 ovarian; 114% in the assay with OVCAR-5 ovarian; 63.9% in the assay with OVCAR-4 ovarian; 78% with SK-OV-3 ovarian; 96.7% in the assay on IGROV1 ovarian; 65.6% with OVCAR-3 ovarian. The results for the growth in the assay on HS 578T breast and with NCI/ADR-RES ovarian were 88.4% and 89.1%, respectively.
On to `c1ccc(-c2nc(N3CCOCC3)c3c4c(sc3n2)CCCCC4)nc1`, for which the growth with SK-MEL-2 melanoma was 61.7%; in the assay on EKVX NSCLC it was 50.1%; in the assay on SN12C renal it was 69%; in the assay on UO-31 renal, 35.7%; in the assay on TK-10 renal, 45.1%; in the assay on ACHN renal, 65.1%. In addition, the growth in the assay on CAKI-1 renal was 46.2%; with A498 renal, 9.92% (active); in the assay with CCRF-CEM leukemia, 79.9%; in the assay on MOLT-4 leukemia, 58.9%; in the assay on SR leukemia, 59.6%; in the assay with RPMI-8226 leukemia, 35.5%. For the same compound, the growth in the assay on OVCAR-8 ovarian was 81.2%; with OVCAR-5 ovarian, 58.3%; with OVCAR-4 ovarian, 51%; with SK-OV-3 ovarian, 32.9%; in the assay with IGROV1 ovarian, 24%; in the assay with OVCAR-3 ovarian, 74.2%. Besides, the growth in the assay on HS 578T breast is 65%; in the assay on NCI/ADR-RES ovarian it was 27.3%.
With `O=C1C2CC=CCC2C(=O)N1CNc1ccc(Cl)cc1` (stereo not given), the growth is 94.2% with SK-MEL-2 melanoma; 88.6% in the assay with EKVX NSCLC; 90.8% in the assay with SN12C renal; 47% with UO-31 renal; 107% in the assay on TK-10 renal; 88.8% in the assay with ACHN renal. The growth in the assay on CAKI-1 renal was 90.2%; with A498 renal, 96.5%; in the assay on CCRF-CEM leukemia it was 120%; with MOLT-4 leukemia, 101%; in the assay on SR leukemia, 126%; in the assay on RPMI-8226 leukemia, 116%. For the same compound, the growth was 110% in the assay on OVCAR-8 ovarian; 87.6% in the assay on OVCAR-5 ovarian; 112% in the assay on OVCAR-4 ovarian; 101% with SK-OV-3 ovarian; 74.6% in the assay with IGROV1 ovarian; 107% with OVCAR-3 ovarian. The growth in the assay on HS 578T breast was 79.3%; in the assay on NCI/ADR-RES ovarian, 95.2%.
